86 compounds from PubChem BioAssay AID1259415 (National Center for Advancing Translational Sciences (NCATS), 2018) can be followed below.

About 18,000 (4.4%) of roughly 410,000 compounds were called active. Inconclusive results (about 7%) are left out. Cut-off read from the data, not from the text of the source: active = activity change below about -60%; inconclusive = no clear call, values can overlap the other calls; inactive = above about -39%. The entries come from a sample that favours actives as a whole.
% is set by controls: 0 for no effect and ±100 for the full control effect.

This test is described as follows: qHTS Assay for inhibitors of the human cytomegalovirus (HCMV). Particulars: HFF cells, HCMV-luciferase reporter, 72 h; at 57.5 µM; hits give low values. In short, it runs like this: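 After 16 h attachment at 37C, HFF cells received test compound and HCMV-luciferase (1 PFU/cell); reporter luminescence read 72 h later, data normalized against buffer-only and known inhibitor Salinomycin.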
In the case of `Cc1ccc(NC(=O)NNC(=O)c2sccc2-n2cccc2)cc1`, the activity change, negative = inhibition is -19% (inactive).

For the compound `O=C(Nc1ccc(N2CCN(C(=O)c3ccccc3)CC2)c(Cl)c1)c1cccnc1`, the activity change, negative = inhibition is -70.9% (active).

Take `CC(C)C(=O)Nc1nnc(SCC(=O)N2C(C)CCCC2C)s1` (stereo unspecified): the activity change, negative = inhibition is -28.8% (inactive).

`CCC(=O)Nc1c(C(=O)N2CCN(c3ccc(F)cc3)CC2)oc2ccccc12`: the activity change, negative = inhibition was -20.1% (inactive).

For the compound `CC(=O)c1cc(C#N)c(N2CCCCC2)nc1C`, the activity change, negative = inhibition was -92.4% (active).

As for `CCOc1ccc(CNC(=O)c2ccc3nc(CC)c(CC)nc3c2)cc1OC`, the activity change, negative = inhibition was -2.8% (inactive).

Take `O=C(Nc1ncc2c(n1)-c1ccccc1OC2)c1ccc(Cl)cc1`: the activity change, negative = inhibition was 16.2% (inactive).

Regarding `Cc1c(NC(=O)c2c([N+](=O)[O-])cnn2C)c(=O)n(-c2ccccc2)n1C`, the activity change, negative = inhibition was 7.76% (inactive).

With `COc1ccc(-c2cc(=O)oc3cc(OC(C)C(=O)NCC4CCC(C(=O)O)CC4)ccc23)cc1` (stereo unspecified), the activity change, negative = inhibition is 5.3% (inactive).

On to `O=C(Nc1ccc(Oc2ccccc2)cc1)C1CCN(S(=O)(=O)c2ccc(Cl)cc2)CC1`, for which the activity change, negative = inhibition is -10.9% (inactive).

`COc1ccc(Cn2cc(C(=O)c3ccc(C)cc3)c(=O)c3cc(OC)c(OC)cc32)cc1`: the activity change, negative = inhibition is -22.1% (inactive).

`Cc1nn(Cc2ccccc2)c(C)c1NS(=O)(=O)c1ccccc1`: the activity change, negative = inhibition was 18.1% (inactive).

Consider `CCCCC(=O)NNC(=S)NC(=O)C(c1ccccc1)c1ccccc1`, for which the activity change, negative = inhibition was -31.6% (inactive).

For `Cn1c(=O)c2c(nc(SCC(=O)Nc3ccc(F)cc3)n2Cc2ccccc2)n(C)c1=O`, the activity change, negative = inhibition was 5.41% (inactive).

For the compound `Cn1sc(=O)c2cc(S(=O)(=O)NC3CC3)ccc21`, the activity change, negative = inhibition is -82.6% (active).

Regarding `CCOC(=O)c1cccc(NS(=O)(=O)c2cn(C)c(C)n2)c1`, the activity change, negative = inhibition was 2.44% (inactive).

On to `Cc1cc(C(=O)NC2CCCc3c2cnn3-c2cccc(C)c2C)c(C)o1` (stereo unspecified), for which the activity change, negative = inhibition is -73.8% (active).

As for `Cc1ccc(C(CNC(=O)Nc2ccccc2)N2CCN(C)CC2)cc1` (stereo unspecified), the activity change, negative = inhibition was -29.6% (inactive).

Take `COC(=O)C1(O)CC(C(C)C)=NN1C(=O)c1ccc(Cl)cc1` (stereo unspecified): the activity change, negative = inhibition is 27.1% (inactive).

Turning to `COc1ccc(CN(Cc2ccco2)S(=O)(=O)c2ccc(S(=O)(=O)N3CCCC3)cc2)cc1`, the activity change, negative = inhibition was -62% (active).

For the compound `CCOc1ccc2oc(=O)cc(CN3CCN(C(=O)c4ccc(F)cc4)CC3)c2c1`, the activity change, negative = inhibition is -25.5% (inactive).

For `COc1cccc(CNC(=O)Cc2csc3nc(-c4ccccc4)cn23)c1`, the activity change, negative = inhibition was -6.98% (inactive).

Consider `Cc1cc(C)cc(OCC(=O)Nc2c(C(=O)c3ccccc3)oc3ccccc23)c1`, for which the activity change, negative = inhibition is 0.353% (inactive).

As to `Cc1cccn2c(=O)c3cc(C(=O)NCCN4CCOCC4)c(=N)n(Cc4cccnc4)c3nc12`, the activity change, negative = inhibition was -86% (active).

Consider `Cc1ccc(NC(=O)CCCNC(=O)c2ccc(Cl)cc2)cc1S(=O)(=O)N1CCCCC1`, for which the activity change, negative = inhibition is -15.5% (inactive).

`Cc1cccc(NS(=O)(=O)c2cc(Cl)ccc2Cl)n1`: the activity change, negative = inhibition was -15.4% (inactive).

For `CCOc1cc2[nH]c(=S)n(CCN3CCCCC3C)c(=O)c2cc1OCC` (stereo unspecified), the activity change, negative = inhibition is 0.001% (inactive).

For the compound `FC(F)(F)c1nc(-c2ccccc2)ncc1-c1nnnn1-c1ccccc1`, the activity change, negative = inhibition was -66.2% (active).

As to `CC(C)CNc1cccc2c1S(=O)(=O)N[C@H](C)CO2`, the activity change, negative = inhibition was -8.73% (inactive).

Take `COc1cc2nc(SCC(=O)Nc3ccccc3F)n3nc(-c4ccccc4)nc3c2cc1OC`: the activity change, negative = inhibition was -6.09% (inactive).

As for `COC(=O)CN1C(=S)N(c2ccccc2)C(=O)C1CC(=O)Nc1ccc(Cl)cc1` (stereo unspecified), the activity change, negative = inhibition is -4.58% (inactive).

`Cc1ccc(Cl)cc1N1CCN(C(=O)C2CCC(CNS(=O)(=O)c3cccs3)CC2)CC1` (stereo unspecified): the activity change, negative = inhibition is -25.7% (inactive).

`CC(=O)Nc1cccc(-c2ccnc3c2CC(C)(C(=O)NCc2ccccc2)O3)c1` (stereo unspecified): the activity change, negative = inhibition was -79.4% (active).

With `CC(C)(C)OC(=O)N1CCC(c2c(C(=O)NCCc3ccsc3)cnn2-c2ccc(F)cc2F)CC1`, the activity change, negative = inhibition is 0% (inactive).

With `COc1ccc(C(CCNCc2ccccc2F)c2ccc(F)cc2)cc1` (stereo unspecified), the activity change, negative = inhibition is -62.4% (active).

In the case of `CC(=O)c1c(C)[nH]c(C(=O)COc2ccc3c(C)cc(=O)oc3c2)c1C`, the activity change, negative = inhibition was -31.5% (inactive).

For the compound `O=C(N/N=C/c1c(O)n(C2CC2)c(=S)[nH]c1=O)c1ccccc1Cl`, the activity change, negative = inhibition is -9.9% (inactive).

On to `CC(=O)Nc1ccc(NC(=O)CSc2nnc3c4cc(Br)ccc4n(C)c3n2)cc1`, for which the activity change, negative = inhibition is 38.8% (inactive).

Take `CN(CC(=O)Nc1ccc(C(N)=O)cc1)S(=O)(=O)c1ccc2c(c1)OCCO2`: the activity change, negative = inhibition was 21.6% (inactive).

Regarding `CCOCCN(C=O)c1cccc(OC)c1`, the activity change, negative = inhibition is 18% (inactive).

Take `O=C(O)C1CSC(c2cccnc2)N1` (stereo unspecified): the activity change, negative = inhibition is -2.83% (inactive).

For `CCc1ccc(C2=CC(=O)CC(C)(C)C2=O)cc1`, the activity change, negative = inhibition is -23% (inactive).

Turning to `CCOc1ccc(CNC(=O)c2ccc(CS(=O)c3ccccc3)o2)cc1` (stereo unspecified), the activity change, negative = inhibition was -3.55% (inactive).

As to `CC(C)OCCCNc1ncnc2c1[nH]c1ccc(F)cc12`, the activity change, negative = inhibition is -79% (active).

In the case of `Cc1cc(S(=O)(=O)N2CCOCC2)ccc1OCC(=O)Nc1cccc(C(F)(F)F)c1`, the activity change, negative = inhibition was -13.9% (inactive).

Consider `O=C(O)c1ccc2c3c(cccc13)C(=O)N(OS(=O)(=O)c1ccccc1)C2=O`, for which the activity change, negative = inhibition is -101% (active).

As for `CCOc1ccc(NC(=O)Cn2c(C)ccc(C#N)c2=O)cc1`, the activity change, negative = inhibition is -3.22% (inactive).

Turning to `Cc1ccc2c(=O)c(C(=O)c3ccc(F)cc3)cn(CC(=O)NC3CCCCC3)c2n1`, the activity change, negative = inhibition was 6.71% (inactive).

Take `O=C(Nc1ccccc1C(=O)N1CCOCC1)c1ccc(CSc2ccccc2)cc1`: the activity change, negative = inhibition was -24.2% (inactive).

On to `CC(=O)NC(c1ccccc1)c1nc(-c2cccc(C(C)C)c2)cs1` (stereo unspecified), for which the activity change, negative = inhibition is -66.8% (active).

Regarding `CC(C)(C)OC(=O)N1CCC(c2c(C(=O)N3CCc4ccccc4C3)cnn2-c2ccc(F)cc2)CC1`, the activity change, negative = inhibition is 6.95% (inactive).

`O=C(COC(=O)c1ccccc1F)Nc1cc(S(=O)(=O)N2CCOCC2)ccc1N1CCCC1`: the activity change, negative = inhibition is -28.5% (inactive).

Regarding `CCC(=O)Nc1cccc(C(=O)OCc2cc(=O)n3nc(CC)sc3n2)c1`, the activity change, negative = inhibition is -14.2% (inactive).

On to `CCN(C(=O)CN1CCN(Cc2ccccc2)CC1)c1c(N)n(Cc2ccccc2)c(=O)[nH]c1=O`, for which the activity change, negative = inhibition was 3.73% (inactive).

With `N#C/C(=C\c1ccccc1F)c1nc2ccccc2c(=O)[nH]1`, the activity change, negative = inhibition was -22.3% (inactive).

Take `Cc1cccc(CC(=O)N2CC(=O)Nc3ccc(F)cc3C2c2ccccc2)c1` (stereo unspecified): the activity change, negative = inhibition is 12% (inactive).

`COc1cccc(CNC(=O)C2CCN(S(=O)(=O)c3ccc4c(ccn4C)c3)CC2)c1`: the activity change, negative = inhibition was 16.9% (inactive).

In the case of `Brc1cccc(-c2nnn3c2nc(NC2CCCCC2)c2ccccc23)c1`, the activity change, negative = inhibition is 34.7% (inactive).

On to `COC(=O)C(c1ccccc1)N1CCCCCC1` (stereo unspecified), for which the activity change, negative = inhibition is -22.2% (inactive).

Regarding `Cc1ccccc1NC(=O)CN1C(=O)C(C)(C)c2ccccc21`, the activity change, negative = inhibition was -4.1% (inactive).

Regarding `Cc1ccc(Cl)cc1N1CCN(C(=O)c2cccn3c(=O)c4cc(Cl)ccc4nc23)CC1`, the activity change, negative = inhibition is -4.38% (inactive).

Take `Cc1cc(S(=O)(=O)NCC(C)C)ccc1OCC(=O)NC1CC1`: the activity change, negative = inhibition is -9.36% (inactive).

In the case of `C[C@@H]1CN([C@@H](C)CO)C(=O)c2cc(NC(=O)C3CC3)ccc2O[C@H]1CN(C)C`, the activity change, negative = inhibition was 34.3% (inactive).

In the case of `Cc1ccc(CS(=O)(=O)c2ncc(Cl)c(C(=O)Nc3nnc(C)s3)n2)cc1`, the activity change, negative = inhibition is -111% (active).

`COc1ccc(S(=O)(=O)N2CCN(CC(=O)N3CCOCC3)CC2)cc1OC`: the activity change, negative = inhibition is 4.11% (inactive).

For `NC(=O)c1ccc(Nc2ccc3c(c2)CCC3)c([N+](=O)[O-])c1`, the activity change, negative = inhibition was -8.76% (inactive).

In the case of `CCOc1ccc(Cl)cc1-c1cc(C(=O)NCc2cccs2)[nH]n1`, the activity change, negative = inhibition is 8.26% (inactive).

Regarding `Cc1ccc(OCCn2c(CNc3ccccc3C)nc3ccccc32)cc1`, the activity change, negative = inhibition was 38% (inactive).

Consider `NS(=O)(=O)c1ccc(CNC(=O)c2cnccn2)cc1`, for which the activity change, negative = inhibition is 8.17% (inactive).

`CCC1(CC)NC(=O)N(CC(=O)OCC(=O)NC(=O)c2ccccc2)C1=O`: the activity change, negative = inhibition is -39.9% (inactive).

As to `CCCCN1CCNC1=S`, the activity change, negative = inhibition was 47% (inactive).

For `Cc1cc(C)cc(Nc2ncnc3onc(-c4ccc(F)cc4)c23)c1`, the activity change, negative = inhibition is -23.4% (inactive).

With `CCOc1ccc(N2C(=O)CSC2=NC#N)cc1`, the activity change, negative = inhibition is -101% (active).

In the case of `COc1cccc(-n2c(SCC(=O)c3c[nH]c4ccccc34)nc3ccccc3c2=O)c1`, the activity change, negative = inhibition was -93.8% (active).

Consider `Cc1ccccc1-c1nc(NC(C)C)nc2cc(-c3ccccc3)sc12`, for which the activity change, negative = inhibition is -8.38% (inactive).

With `CCOC(=O)C1=NOC(Cn2cc(C(C)=O)c(=O)[nH]c2=O)C1` (stereo unspecified), the activity change, negative = inhibition was 10% (inactive).

As for `Cc1cc(C)n2nc(CNS(=O)(=O)c3c(F)c(F)c(F)c(F)c3F)nc2n1`, the activity change, negative = inhibition was 0% (inactive).

With `Cc1ccc(NC(=O)c2cc3cc(C)ccc3n2C)cc1`, the activity change, negative = inhibition was 22.1% (inactive).

For the compound `CN(C)S(=O)(=O)c1cccc(NC(=O)COC(=O)C2(c3ccccc3F)CCCC2)c1`, the activity change, negative = inhibition is -26.2% (inactive).

Regarding `Cc1ccc(Nc2cc(C)nc3c(C)ccc([N+](=O)[O-])c23)cc1`, the activity change, negative = inhibition was -65.6% (active).

On to `O=C(c1cnn(-c2ccc(F)cc2)c1-n1cccc1)N1CCN(c2ccc(F)cc2)CC1`, for which the activity change, negative = inhibition is -8.43% (inactive).

`Cc1ccc2c(C(=O)CN3CCCC3)c(C)[nH]c2c1`: the activity change, negative = inhibition is -81.5% (active).

For the compound `O=C(CN1CCN(c2ccccc2O)CC1)NC(=O)NCc1ccccc1`, the activity change, negative = inhibition is -4.33% (inactive).

Regarding `Cc1cn(C)c(CC(=O)NCc2ccc(Cl)cc2)c1C(=O)O`, the activity change, negative = inhibition was -3.74% (inactive).

With `CCOC(=O)c1cc2c(=O)n3ccccc3nc2n(CC2CCCO2)c1=NC(=O)c1ccc(C(C)(C)C)cc1` (stereo unspecified), the activity change, negative = inhibition is 23.6% (inactive).

On to `COc1ccc(NC(=O)CCCN2C(=O)C(c3ccccc3)Oc3cccnc32)cc1` (stereo unspecified), for which the activity change, negative = inhibition is 37.1% (inactive).
